HT1080 IDH1KD tx: HT-1080 IDH1 knockdown cell toxicity (counter line). HT-1080 IDH1 knockdown viability, ATP luminescence, 48 h. Potency, µM (series often up to 46.1 µM), for inactives: at the highest dose activity, negative = toxicity, most hits filed as cytotoxic. actives 2% (n = 360,000). AID 686971;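 also: potency is read from the fitted curve at half-maximal effect; 0% = DMSO wells and -100% = cell-free medium wells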
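Assay cells: HT-1080 with IDH1 knockdown, 750 per well, RPMI/5% FBS. Exposure: 48 h at 37 °C following 2 h pre-incubation. Read: CellTiter-Glo luminescence; fitted concentration-response, curve class assigned.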
TDP1 cell noCPT: qHTS for Inhibitors of human tyrosyl-DNA phosphodiesterase 1 (TDP1): qHTS in cells in absence of CPT; DT40 Tdp1-/- hTDP1 cells, no CPT, ATP luminescence, 48 h; Potency, µM (titrated, usually from 46.2 µM), without a hit: at the highest dose activity change, negative = growth inhibition, hits mostly inhibitors; actives 15% (n = 420,000); also: potency is read from the fitted curve at half-maximal effect; nearly all actives have a fitted effect of over 55% in size
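Chicken DT40 Tdp1-/- cells stably complemented with human TDP1 were seeded at 400 cells/well with DMSO in place of 20 nM camptothecin. After compound pinning, cells grew at least 48 hr at 37 °C; viability read by CellTiter-Glo luminescence.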
DT40 TDP1 CPT: growth inhibition of DT40 Tdp1-/-;hTDP1 cells with camptothecin (screen for TDP1 inhibitors); chicken DT40 Tdp1-/-;hTDP1 cells + 20 nM CPT, ATP luminescence, 48 h; Potency, µM (highest dose often 46.2 µM), for the others: at the highest dose activity change, negative = growth inhibition, usual class: inhibitors; actives 12% (n = 420,000); AID 686979; also: potency is read from the fitted curve at half-maximal effect; nearly all actives have a fitted effect of over 55% in size
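Chicken DT40 Tdp1-/- cells stably complemented with human TDP1 were seeded at 400 cells/well in medium containing 20 nM camptothecin, exposed to pin-transferred compounds, and grown at 37 °C for at least 48 hr. Viability was read as ATP luminescence.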
IL-1B inflam inh: blocks inflammasome-driven IL-1 beta release; activity change, % at 57.5 µM; actives 4.7% (n = 360,000); THP-1 LPS/ATP IL-1B secretion, AlphaLISA, 16 h; stronger effect = lower value; in the data active = activity change below about -50%; inconclusive = mostly about -30% to -49%
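THP-1 cells pretreated 1 hr with compounds (up to 57.5 uM final), then stimulated with LPS (250 ng/mL final) plus ATP (1.25 mM final); secreted IL-1B measured by AlphaLISA after 16 hr, decreased signal indicating inhibition.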
HT1080-NT tox: kills 2HG-producing HT-1080-NT fibrosarcoma cells; HT-1080-NT fibrosarcoma viability, CellTiter-Glo ATP luminescence, 48 h; Potency, µM (doses to about 46.1 µM), for inactives: at the highest dose activity, negative = less viability, usual class: cytotoxic; actives 1.6% (n = 360,000);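 also: NT is the 2HG producing partner of a matched IDH1 knockdown line; potency is read from the fitted curve at half-maximal effect; 0% = DMSO-treated cells and -100% = media-only wells without cells; nearly all actives have a fitted effect of over 55% in size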
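Toxicity toward the 2HG-producing NT line was scored as %Activity, normalised to DMSO and no-cell wells, from CellTiter-Glo luminescence after 48 hours' treatment.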
An asterisk follows results filed as active; ? = inconclusive; / = no result given; [ ] = another dose, or the depositor's remark. The list is not random: actives were taken first. Their share in the collection is about 19%. Unless noted, calls follow the shape of the dose curve; as a rule, active = well fitted curve in the direction sought with a large enough effect; inconclusive = small, poorly fitted or top-dose-only effect, or another doubt; inactive = no such curve, though single readings can be large; an effect the other way counts as inactive or inconclusive. Unless noted, % is scaled to controls: 0 for no effect and ±100 for the full control effect.

SMILES	HT1080 IDH1KD tx	TDP1 cell noCPT	DT40 TDP1 CPT	IL-1B inflam inh	HT1080-NT tox
O=C(CCl)c1ccc(Cc2ncc(C(F)(F)F)cc2Cl)s1	-13%	5.2µM*	3.3µM*	-104*	-19%
C[C@@H]1CCC[C@]2(O[C@H](CCO)C[C@H](O)[C@H]2O)O1	-2%	21%	-15%	19	-1%
O=C(NC(=S)Nc1ccc(Cc2ccncc2)cc1)c1ccc(F)cc1	-6%	16µM*	?	23	-5%
Cc1ccccc1OCc1nnc(SCC(=O)Nc2ccc3nc(SCC(=O)Nc4ccccc4)sc3c2)n1C	?	15µM*	?	27	-15%
Cc1ccc(NC(=O)C(=O)NCC2CCCN2S(=O)(=O)c2cccs2)c(C)c1 (configuration not stated)	-11%	?	18µM*	-10	-2%
CCc1nonc1NC(=O)c1oc2cc(C)c(C)cc2c1C	-29%	?	-26%	10	?
CCN(Cc1ccccc1)Cc1ccc(OCc2ccccc2)cc1	0%	?	-17%	15	-1%
CCCCNS(=O)(=O)c1ccc2nc(-c3cccnc3)cc(C(=O)NC3CCCC3)c2c1	-8%	-23%	-4%	7	-7%
Cc1noc(C)c1COc1ccccc1C(=O)N(C)Cc1ccc(C(C)(C)C)cc1	?	6.5µM*	7.3µM*	54	-24%
COc1ccc(C=NNC(=S)Nc2ccc(F)cc2)cc1OC	-10%	2.1µM*	3.3µM*	16	-6%
CCN1CCc2c(sc(NC(=O)c3ccc(S(=O)(=O)N(C)c4ccccc4)cc3)c2C(=O)NC)C1	-24%	21µM*	16µM*	0	-21%
Cc1ccc2nc(N3CCN(c4cccc(C)c4C)CC3)c3nncn3c2c1	/	-9%	-25%	/	/
NC(=O)c1cccc(-c2cccc3nccn23)c1	1%	-2%	-4%	10	0%
CCn1nnnc1Sc1nc(C)nc2scc(-c3ccccc3)c12	/	8.9µM*	?	/	/
COc1cc2c(cc1NC(=S)Nc1cccc(C(F)(F)F)c1)oc1ccccc12	?	29µM*	23µM*	-4	?
CCN(CC)CCNC(=O)c1ccc2c(c1)sc1nc(-c3ccc(F)cc3)cn12	/	3.3µM*	5.8µM*	/	/
COc1c2ccccc2nc2occc12	/	2%	5%	/	/
Fc1ccc(C2CCCN2Cc2nc(Cc3ccccc3)no2)cc1 (configuration not stated)	-5%	-17%	?	27	0%
CCOC(=O)c1ccc(N2CCCCC2)c(NS(=O)(=O)c2ccc(C)cc2)c1	?	21µM*	?	60	?
COc1ccc(Cl)cc1-c1nc(SCC(=O)NCCN2C(=O)CSC2=O)n[nH]1	10%	-29%	-27%	-1	-5%
Cc1ccc(OCC(=O)N2CCC(Cc3ccccc3)CC2)c([N+](=O)[O-])n1	1%	?	?	-17	0%
O=C(NC1CCCC1)c1ccc(CSc2nc3cccnc3n2Cc2ccccc2)cc1	/	16µM*	?	/	/
OC1(c2cccc(C(F)(F)F)c2)CCN(Cc2nnnn2CCc2ccccc2)CC1	-16%	21µM*	23µM*	-7	-24%
C#CCSc1nccc(-c2nn(-c3ccc(C)cc3)ccc2=O)n1	-23%	26µM*	?	71	-8%
Cc1nc2ccc(S(=O)(=O)CCC(=O)Nc3ccccc3C)cc2s1	/	-4%	-24%	/	/
COC(=O)[C@]12CCCCC=C1N(CCc1ccc(OC)c(OC)c1)C(=O)[C@H](CC(=O)NCc1ccc(C)o1)C2	22%	?	16µM*	-11	12%
